PubChem BioAssay AID1981 (Southern Research Specialized Biocontainment Screening …, 2009)
The campaign covered roughly 2,200 compounds. About 480 (22%) were called active. These entries were drawn from the full list. Results with a measured potency or affinity are listed apart. A number with no mark means an inactive call. The rule behind the calls is not given here.

Test: S. Typhimurium GFP fluorescence dose response in modified counterscreen for PhoP regulon inhibitor project (AID 1981);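 note: 0% = induced DMSO wells and 100% = uninduced wells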
Details: 4 h; series mostly up to 150 µM; inhibition: at the top concentration

SMILES | inhibition [%]
Cn1c(-c2ccc3c(c2)OCO3)cnc1NCc1cccc(Cl)c1 | 3.03
O=C(NCCN1CCOCC1)c1ccc2ccccc2c1 | -7.47
O=C(Cc1ccccc1)NCc1ccc(F)cc1 | -4.57
Fc1ccccc1CCNCc1cccc(Cl)c1Cl | -9.53
c1coc(CNc2c3c(nc4ncnn24)CCCC3)c1 | 4.68
O=S(=O)(Nc1ccc2c(c1)nc1n2CCN(Cc2ccccc2)C1)c1ccc(F)cc1 | 35.4
CCn1c(SCC(=O)Nc2ccc3c(c2)oc2ccccc23)nnc1-c1ccc(N)cc1 | 7.32
CC1(C)CC(=O)C2=C(C1)N(c1ccc(F)cc1)C(N)=C(C#N)C2c1cccs1 (stereo not drawn) | -7.31
O=C(Oc1ccc(N(Cc2cccs2)C2=NS(=O)(=O)c3ccccc32)cc1)c1ccc(Cl)cc1 | -4.74
O=C(NCCNc1ccc([N+](=O)[O-])cc1C(F)(F)F)c1ccccc1F | -2.86
O=C(Nc1cnc2ccccc2c1)N1CCOCC1 | -0.26
CCOC(=O)N1CCN(S(=O)(=O)c2ccc(C(=O)NNc3nc4c(C)cc(C)cc4s3)cc2)CC1 | 23.2
O=C(c1ccco1)c1cn(CC(=O)N2CCCc3ccccc32)c2ccccc12 | 0.78
O=c1cc(O)nc(SCc2ccccc2Cl)[nH]1 | 13.7
Cc1cc(C(=O)N2CCN(C/C=C/c3ccccc3)CC2)no1 | 1.76
Cc1[nH]c2ccccc2c1C(c1ccncc1)N1CCN(c2ccc(F)cc2)CC1 (stereo not drawn) | 10.1
Cn1cc(-c2nnnn2-c2cccc(C(F)(F)F)c2)c(C(F)(F)F)n1 | -4.52
COC(=O)CSc1nc(SCc2ccccc2Cl)nc2c1CCCC2 | -9.78
c1ccc(-c2cc(CSc3nc4ccccc4[nH]3)on2)cc1 | 7.53
N#Cc1nc(Cc2cccc3ccccc23)oc1NCCCN1CCOCC1 | 5.53
Cc1nc2cc(NC(=O)N3CCN(c4ccccn4)CC3)ccc2o1 | -5.86
Oc1ccc(C2NCc3ccccc3-n3cccc32)cc1Cl (stereo not drawn) | -3.11
CC(=O)c1sc(NC(=O)COc2ccc([N+](=O)[O-])cc2)nc1C | 8.86

SMILES | inhibition [%]
CCn1c(SCc2ccc(F)cc2)nc2ccccc2c1=O | 2.23
CCCCCc1ccc(OCCC[n+]2ccccc2)c(CCCCC)c1 | 12.3
O=C(CSC1CCCCC1)Nc1ccccc1Br | -7.98
COc1ccc(NC(C)C(=O)Nc2ccc(C(C)(C)C)cc2)cc1Cl (stereo not drawn) | -0.84
Cc1cccc(-n2c(O)c(C=NCc3cccnc3)c(=O)[nH]c2=O)c1C | -13.1
Cc1ccc(C(C[N+](=O)[O-])c2c(C)cc3ccccn23)cc1 (stereo not drawn) | 36.1
O=C(O)CCS(=O)(=O)c1ccc(-c2ccccc2)cc1 | -5.08
CNC(=O)CSc1nnc(-c2cccnc2)n1CCc1ccccc1 | -12.9
Cc1ccc(-c2nc3ccccc3[nH]2)cc1NC(=S)NC(=O)c1ccccc1Br | 19.1
Cc1ccc(OCc2nnc(SCC(=O)Nc3ccc4c(c3)OCO4)n2C)cc1 | 0.07
CCOc1ccc(/C(O)=C2\C(=O)C(=O)N(CCN(C)C)C2c2cccc(OC)c2OC)cc1Cl (stereo not drawn) | 10.6
O=C(Cc1cccs1)Nc1cccc(-c2nc3cc4ccccc4cc3[nH]2)c1 | 24.7
COc1ccc(Cl)cc1-c1nc(SCC(N)=O)n[nH]1 | -2.75
O=C(OCC#CCSc1nnc(-c2cccc3ccccc23)o1)c1ccco1 | -8
COc1ccc(Nc2nc(-c3c[nH]c4ccccc34)cs2)cc1 | 27.9
CCc1ccccc1NC(=O)c1nnn(CC(=O)Nc2cccc(C)c2C)c1N | -15.5
COc1ccccc1N1CCN(C(=O)c2cccc3c(=O)c(C)c(-c4ccccc4)oc23)CC1 | -17.4
CCc1ccc2[nH]c(=O)c(CN(Cc3ccccc3)C(=O)Nc3ccccc3OC)cc2c1 | -15.6
COc1ccccc1NC(=S)NC(=O)C(C)(C)C | -8.6
COC(=O)c1ccc(C)c(NC(=O)CN(c2cc(OC)ccc2OC)S(C)(=O)=O)c1 | -2.55
N#CC1(C#N)COC23CCCCC2C1(C#N)C(=N)O3 (stereo not drawn) | 1.01
COc1ccc(OC)c(-c2cc(C(=O)Nc3c(C)nn(Cc4ccccc4)c3C)no2)c1 | 10.4
Cc1nc2ccccc2n1CC(=O)NCc1ccccc1 | -9.25

SMILES | inhibition [%]
CCN1CCN(C(=O)c2ccc3c(=O)n(Cc4ccccc4OC)c(=S)[nH]c3c2)CC1 | -14.1
CC(C)Cc1nc2ccc(N)cc2[nH]1 | -1.44
Cc1[nH]c2ccccc2c1C(=O)COC(=O)c1ccc([N+](=O)[O-])s1 | 30.4
Cc1ccc(NC(=O)CSc2nnc(C3CCCCC3)n2N)cc1F | -11.3
O=C(c1cccnc1Nc1ccc2c(c1)CCC2)N1CCOCC1 | -48.3
O=C(Nc1cccn(Cc2c(Cl)cccc2Cl)c1=O)c1ccccc1Cl | -11.1
CCCn1c(N)c(C(=O)COC(=O)c2c(C)noc2C)c(=O)n(C)c1=O | 3.88
CCOC(=O)C1=CSC2=NS(=O)(=O)CCN12 | -14.2
O=C(CCN1C(=O)COc2ccccc21)NCCN1CCOCC1 | -33.9
C#CCn1c(=NC(=O)c2cc(Cl)sc2Cl)sc2cc(S(N)(=O)=O)ccc21 | 7.48
CCN(CC)S(=O)(=O)c1ccc(C(=O)N2CCN=C2SCc2cccnc2)cc1 | 9.39
Cc1ccc(Nc2cc(C)c3c(O)cccc3n2)cc1C | 28.9
Cc1cc(Nc2ccccc2)nc2cc(O)ccc12 | 7.5
Cc1cc(O)ccc1Nc1nc2ccccc2nc1Nc1ccc(O)cc1C | 23.1
Cc1ccc(Nc2cc(C)c3ccc(O)cc3n2)cc1C | -9.87
c1ccc(-n2cnc3cc(NCc4ccccn4)ccc32)cc1 | -5.78
CCOC(=O)c1[nH]c2ccccc2c1NC(=O)C(C)(C)C | -11
Cn1cc(C(CC(=O)O)C(=O)O)c2ccccc21 (stereo not drawn) | -12.2
CCOc1ccc(-n2c(SCc3nc(-c4ccc(C)cc4)no3)nnc2-c2ccncc2)cc1 | -16.5
c1cncc(-c2nc(N3CCOCC3)c3ccccc3n2)c1 | -16.8
O=c1[nH]c2cc3c(cc2cc1CN(CCc1ccccc1)Cc1nnnn1CC1CCCO1)OCO3 (stereo not drawn) | -25.9
CCn1c(=O)c(=O)[nH]c2cc(C(=O)NCC3CCCCC3)ccc21 | -9
CCOC(=O)CNS(=O)(=O)c1c(C)noc1C | -22.1

SMILES | inhibition [%]
CC1=CC2=NC(=O)/C(=C\c3cc(C)n(-c4ccc(F)cc4)c3C)C(=N)N2O1 | -3.44
Cc1ccc(C(=O)CSC2=C(C#N)C(c3ccco3)CC(=O)N2)c(C)c1 (stereo not drawn) | 5.92
COCCNC(=S)N(Cc1cccnc1)Cc1ccc(OC)c(OC)c1 | -2.44
COc1ccc(NC(=O)ON=C2c3ccccc3-c3ccccc32)cc1 | -8.68
COC(=O)c1cc(C#N)c(Oc2ccccc2OC)nc1C | -4.37
O=C(Cn1nc(C(F)(F)F)c2c1CCCCC2)N1CCOCC1 | -3.81
Cc1ccc2occ(/C=N/O)c(=O)c2c1 | 19.3
C#CCOc1ccc(/C=C2\SC(=S)N(Cc3cccnc3)C2=O)cc1 | -3.35
c1ccc2oc(SCc3cn4ccccc4n3)nc2c1 | -8.39
Cc1cc(NC(=O)c2ccco2)ccc1-n1cnnn1 | -22.4
CCOc1ccccc1Nc1nc2ccccc2n2cnnc12 | 1.65
CCn1c(=O)c2c(O)cc(=O)oc2c2ccccc21 | 5.61
Cc1nc([N+](=O)[O-])c(Br)n1CC(=O)c1ccccc1 | 23.7
C=CCNc1ncnc2ccc(Br)cc12 | -12.8
O=c1c2c(-c3ccccc3)csc2nc2c3ccccc3c(NCCN3CCOCC3)nn12 | 8.44
COc1ccc(NC(=O)CSc2nnc(-c3cccs3)n2Cc2ccco2)cc1OC | -16.9
CCSc1nc(C2CC2)cc(-c2cccs2)c1C#N | -1.65
c1ccc2cc(CSCc3nc4ccccc4[nH]3)ccc2c1 | 13.8
Cc1ccc(NC(=O)COC(=O)C2(c3ccc(Cl)cc3)CCCC2)cc1 | -16.8
O=C(CSc1nnc(-c2cccnc2)o1)OC1CCCCC1 | -25.1
COc1cccc(NS(=O)(=O)c2c(C)cc(C)cc2C)c1 | 7.36
c1ccc2c(C3=NNC(=NC4CC4)SC3)c[nH]c2c1 | -24.9
COc1ccc(NC(=O)CSc2nc(C)cs2)cc1OC | -5.4

SMILES | inhibition [%]
c1ccn2c(CNc3ncnc4sccc34)nnc2c1 | -17.6
CCCCOC(=O)CCNc1n[nH]c(=O)[nH]c1=O | 0.14
O=C(Nc1ccc(NC(=O)C23CC4CC(CC(C4)C2)C3)cn1)c1ccco1 | -13.3
COC(=O)CCC(=O)Nc1ccc(OC)cc1 | 0.92
CC(=O)N/N=C/c1ccc(OCCOc2ccc(Br)cc2)cc1 | -23.2
O=C1CCCc2c1cc(C(=O)NCc1ccco1)c(=O)n2-c1ccc(Cl)cc1 | -3.88
COc1ccc(OC)c(C2=Nn3c(nnc3-c3cc(OC)c(OC)c(OC)c3)SC2)c1 | -4.61
N[C@H](CSCc1ccccc1)C(=O)Nc1ccc([N+](=O)[O-])cc1 | 5.75
O=C(Cc1ccc(Cl)cc1)NNS(=O)(=O)c1ccc([N+](=O)[O-])cc1 | -10.4
Cc1ccc(CSCc2nc3ccccc3[nH]2)cc1 | 8.08
CN1CCCC(OC(=O)CCCC(=O)OC2CCCN(C)C2)C1 (stereo not drawn) | 2.83
O=C(c1ccc(Oc2ccccc2)cc1)c1nc2c(n1O)CCCC2 | 23.6
CC1CC(C)CN(CCCSc2ccccc2)C1 (stereo not drawn) | -12
CC(Nc1ccc(Br)cn1)c1cc(Cl)ccc1O (stereo not drawn) | 15.7
O=C(CN1CCN(c2ccccn2)CC1)Nc1ccc(Oc2ccccc2)cc1 | 0.24
Cc1nn2c(=O)cc(CSc3nc4ccccc4[nH]3)nc2s1 | 5.25
CC(=Nc1c(C)n(C)n(-c2ccccc2)c1=O)c1c(O)n(Cc2ccccc2)c(=O)[nH]c1=O | -0.46
Cc1cc2nn(-c3ccccc3)nc2cc1NC(=O)c1cccs1 | -22.9
NNC(=O)CNC(c1ccccc1)c1cc(Br)ccc1NC(=O)c1ccc(Br)cc1 (stereo not drawn) | 19
O=C(/C=C/c1ccco1)N/C(=C\c1ccccc1)C(=O)NCCc1nc2ccccc2[nH]1 | -0.03
O=C(O)CCc1nn2c3ccccc3n(CCN3CCCCC3)c2nc1=O | 4
